According to PubChem BioAssay (Tox21):
Records with an inconclusive call do not appear. Where a call stands in place of a potency, no number is given. Values without a mark were called inactive. Calls of active or inactive are those of the source. The call rests on the fitted dose curve; in most records, active means well fitted cell-killing curve with a large enough effect in the repeat runs; inconclusive means weak or mixed curves; inactive means no such curve, though single readings can be large or run the other way.

Assay: qHTS assay for identifying genotoxic compounds that show differential cytotoxicity against isogenic chicken DT40 cell lines with known DNA damage response pathways - Rad54/Ku70 mutant cell line (AID 743015); further: nearly all actives have a fitted effect of over 60% in size
Conditions: DT40 Rad54/Ku70 mutant viability, CellTiter-Glo, 40 h; series mostly up to 66.8 µM
Source text: National Center for Advancing Translational Sciences [NCATS]
NIH Chemical Genomics Center [NCGC]
U.S. Environmental Protection Agency [EPA]
National Institutes of Environmental Health Sciences [NIEHS]
National Toxicology Program [NTP]
U.S. Food and Drug Administration [FDA]
DNA repair pathways play a critical role in cellular homeostasis by repairing DNA damage induced by endogenous processes and xenobiotics. Isogenic chicken DT40 cell lines deficient in different DNA repair pathways can be used to identify genotoxic compounds and aid in characterizing the nature of the DNA damage induced. Two DNA repair-deficient cell lines with disrupted genes, Rad54/Ku70 or Rev3, were used to screen the Tox21 10K compound library. Possible genotoxicity was based on the presence of a significant increase in cytotoxicity in one or more of the DNA repair-deficient cell lines compared to that observed in the parental DNA repair-proficient cell line. CellTiter Glo viability assay (Promega, Madison, WI) was used to measure cell viability in these cells after compound treatment. This assay includes the data from the Rad54/Ku70 mutant cell line.
Tox21 Assay Protocol Summary:
300 DT40 mutant cells in 5 uL/well were dispensed into white, solid-bottom 1536-well plates using a Multidrop Combi (ThermoFisher Scientific, Waltham, MA) dispenser. After the assay plates were incubated at 37 C/5% CO2 for approximately 0.5 hour, 23 nL of compounds dissolved in DMSO, positive controls or DMSO only was transferred into the assay plate by a pintool work station (Kalypsys, San Diego, CA). The assay plates were incubated at 37 C/5% CO2 for 40 hours. After 5 uL per well of CellTiter-Glo reagent was added into each well of the assay plates, the plates were incubated for 30 min at room temperature and the luminescence intensity of the plates was measured using a ViewLux (PerkinElmer, Shelton, CT) plate reader.
Potency means the concentration at half of the fitted maximal effect.

SMILES	Potency	activity change, negative = cytotoxicity
Cc1ccc(-c2nc3ccc(C)cn3c2CC(=O)N(C)C)cc1	inactive	
O=c1[nH]c2ccccc2o1	inactive	
Oc1ccc(Cc2ccc(O)cc2)cc1	inactive	
CCN(CCO)CCn1c(Cc2ccccc2)nc2c1c(=O)n(C)c(=O)n2C	inactive	
Clc1nc(Cl)nc(Nc2ccccc2Cl)n1	inactive	
C#CC(C)(C)O	inactive	
CCCCCCCC(=O)Cl	inactive	
[O-][Br+2]([O-])O	inactive	
NNCc1ccccc1	inactive	
C/C(=N\NC(=O)Nc1cc(F)cc(F)c1)c1ncccc1C(=O)O	inactive	
CC(Cl)(Cl)Cl	inactive	
CCOc1cc(OP(=S)(OC)OC)nc(CC)n1	inactive	
CCN(CCO)CCO	inactive	
C[C@H](N)C(=O)c1ccccc1	inactive	
CC(C)C(C)(N)C#N (stereo not given)	inactive	
CCCOc1nn(C(=O)NS(=O)(=O)c2ccccc2C(=O)OC)c(=O)n1C	inactive	
O=S1(=O)OCCO1	inactive	
CNC(=O)NC(O)C(Cl)(Cl)Cl (stereo not given)	inactive	
C=CC1(C)OC(=O)N(c2cc(Cl)cc(Cl)c2)C1=O (stereo not given)	61.1 µM (active)	
OP(O)c1ccccc1	inactive	

SMILES	Potency	activity change, negative = cytotoxicity
CCOC1Oc2ccc(OS(C)(=O)=O)cc2C1(C)C (stereo not given)	54 µM (active)	
CCC(=O)OC1(c2ccccc2)CCN(C)CC1	inactive	
O=C/C=C/c1ccco1	inactive	
OCC(Cl)CCl (stereo not given)	inactive	
CCC(=O)c1ccc(Cl)cc1	inactive	
Clc1ccc(C(Cl)(Cl)Cl)cn1	inactive	
NCCOS(=O)(=O)O	inactive	
CN(CCO)CCO	inactive	
CCNP(=S)(OC)O/C(C)=C/C(=O)OC(C)C (stereo not given)	54.5 µM (active)	
CCOC(=O)C(Cl)Cc1cc(-n2nc(C)n(C(F)F)c2=O)c(F)cc1Cl (stereo not given)	54.5 µM (active)	
Clc1cc2c(cc1Cl)Oc1cc(Cl)c(Cl)cc1O2		7.26% [at 0.345 µM]
BrCC1CO1 (stereo not given)	inactive	
COP(=O)(O)OC	inactive	
O=C(O)CBr	inactive	
CS(=O)(=O)Cl	inactive	
CN(C)C1CCCCC1	inactive	
Cc1ccc(S(=O)(=O)N[C@@H](CCCCN)C(=O)CCl)cc1	10.6 µM (active)	
CCc1cc(OC)c(C[C@H](C)N)cc1OC	63.7 µM (active)	
C(COCC1CO1)OCC1CO1 (stereo not given)	8.63 µM (active)	
COC1=CC(=O)O[C@@H](/C=C/c2ccccc2)C1	inactive	
